# GC-A act – GC-A (human) enzyme activation. HEK293 GC-A cells, cGMP TR-FRET, EC30 ANP; 0% at EC30 ANP, 100% saturating ANP. hit rate 0.14% among 370,000. activation, % at 10 µM. P16066. AID 1671463; in the data active means activation above about 40%
# TLR9-MyD88 block – blocks human TLR9 binding to MyD88; inhibition, % at 4.98 µM; AID 504734; Q9NR96+Q99836; hit rate 0.21% among 340,000; CHO BLA complementation TLR9-MyD88, CCF4 FRET ratio;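 active means inhibition above the mean over all tested compounds plus 3 SD, cut at about 21% in these data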;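 further: 0% = DMSO only wells and 100% = clavulanate BLA inhibitor control wells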
# Neddyl block – blocks human cullin neddylation. inhibition, % at 25 µM. hit rate 0.58% among 360,000. TR-FRET cullin neddylation, biochemical. AID 651699; in the data active means inhibition above about 36%
# Target sequence (P61081 whole entry, looked up): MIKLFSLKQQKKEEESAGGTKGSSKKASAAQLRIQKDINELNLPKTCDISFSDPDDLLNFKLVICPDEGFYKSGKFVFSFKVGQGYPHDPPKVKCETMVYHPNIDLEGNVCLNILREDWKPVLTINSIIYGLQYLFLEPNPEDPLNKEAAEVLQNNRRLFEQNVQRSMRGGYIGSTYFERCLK
# Target sequence (Q13564 whole entry, looked up): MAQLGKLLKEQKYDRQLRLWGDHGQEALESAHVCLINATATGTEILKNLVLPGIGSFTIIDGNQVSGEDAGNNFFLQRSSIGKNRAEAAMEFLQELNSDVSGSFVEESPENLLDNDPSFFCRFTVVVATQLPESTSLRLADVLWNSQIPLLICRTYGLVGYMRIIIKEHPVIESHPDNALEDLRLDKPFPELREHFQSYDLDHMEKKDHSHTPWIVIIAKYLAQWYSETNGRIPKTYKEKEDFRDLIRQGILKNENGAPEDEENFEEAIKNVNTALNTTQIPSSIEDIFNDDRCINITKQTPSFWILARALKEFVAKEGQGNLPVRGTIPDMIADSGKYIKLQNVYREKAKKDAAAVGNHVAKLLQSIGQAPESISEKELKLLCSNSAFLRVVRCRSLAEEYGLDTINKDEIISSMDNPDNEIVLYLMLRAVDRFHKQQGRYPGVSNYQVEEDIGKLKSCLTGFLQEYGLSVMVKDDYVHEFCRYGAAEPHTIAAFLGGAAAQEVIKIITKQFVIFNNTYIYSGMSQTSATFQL
# TLR4 MyD88 comp – blocks binding of human TLR4 to MyD88; hit rate 0.18% among 200,000; HeLa CL3-4 TLR4/MyD88 BLA complementation, FRET ratio; inhibition, % at 8.4 µM; O00206+Q99836; in the data active means inhibition above about 25%;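 further: 0% = vehicle and 100% = reference inhibitor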
# NPR2 activator – GC-B (human) receptor activation; HEK293-GC-B cells, CNP EC30, cGMP TR-FRET; 0% at EC30 CNP, 100% saturating CNP; AID 1920062; hit rate 0.11% among 370,000; activation, % at 10 µM; P20594;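 active means activation at 10 µM reaching about 35% in either raw or pattern-adjusted values, limit read from the data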
# NOD2-RIPK2 inh – NOD2-RIPK2 protein interaction inhibition; CHO BLA complementation NOD2-RIPK2, CCF4 ratio; inhibition, % at 4.98 µM; hit rate 0.38% among 360,000; in the data active means inhibition above about 21%;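 further: 0% = vehicle only and 100% = reference blocker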
# NOD2 RIPK2 conf – NOD2-RIPK2 interaction inhibition confirmed. shares compounds with NOD2-RIPK2 inh. CHO cells, NOD2-RIPK2 BLA complementation, CCF4 FRET. inhibition, % at 4.98 µM. hit rate 70% among 1,200. AID 624370;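 active means mean inhibition across replicates above a set limit taken from the earlier primary screen, cut at about 21% in these data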;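 further: 0% = DMSO-only wells and the high end = clavulanate BLA-blocked wells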
# BLA counter – hits BLA reporter in NOD2-RIPK2 inhibitor counterscreen; shares compounds with NOD2-RIPK2 inh; CHO BLA reporter, CCF4 FRET ratio; inhibition, % at 4.98 µM; hit rate 57% among 1,200; AID 624371;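 active means mean inhibition above the low-control mean inhibition plus three low-control SD, cut at about 11% in these data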;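 further: 0% = DMSO only wells and 100% = clavulanate high control wells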
# Neddyl inh conf – cullin neddylation inhibition, confirmation; shares compounds with Neddyl block; TR-FRET cullin neddylation biochemical assay; calls only at 25 µM; hit rate 13% among 1,800; in the data active means inhibition above about 40%;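 further: neddylation substrate is the cullin 1 ring ligase complex with SKP2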
# Starred values were filed as active, the others as inactive; i = inactive; / = no result shown; + = active, no number; ! = a repeat was not active. Sampled rows, rich in hits. Any-hit rate of the full collection: about 1.2%.
SMILES,GC-A act,TLR9-MyD88 block,Neddyl block,TLR4 MyD88 comp,NPR2 activator,NOD2-RIPK2 inh,NOD2 RIPK2 conf,BLA counter,others
O=C1C=CC2C3C(=O)N(c4ccccc4)C(=O)C3C1N2Cc1ccccc1 (configuration not stated),-25,8,2,/,-6,68*,75*,-1,
Cc1nn2c(C)nc3sc4c(c3c2nc1=O)CC(C)(C)OC4,10,-3,43*,1,4,-10,/,/,Neddyl inh conf=i
CN(CCOC(=O)c1cc2ccccc2o1)C1CN(Cc2cn(Cc3cccc(F)c3)nn2)S(=O)(=O)C1 (configuration not stated),-2,/,/,/,-2,/,/,/,
O=S1(=O)CC2c3ccccc3CN2CN1Cc1ccc(F)cc1 (configuration not stated),-1,/,/,/,4,/,/,/,
COc1cccc(N(C(=O)c2snc(C(N)=O)c2N)C(C(=O)NCC2CCCO2)c2cccs2)c1 (configuration not stated),-17,4,35,/,-4,2,/,/,
CSc1ccccc1CNc1nc(NCC2CC2)nc2ccsc12,-8,/,-9,/,-2,0,/,/,
Cc1cc(=O)oc2cc(OCc3nnc(-c4ccccc4Br)o3)ccc12,1,-3,44*,0,-1,0,/,/,Neddyl inh conf=i
O=C(NCc1cccnc1)/C(=C/c1ccc(-c2ccc(Cl)cc2)o1)S(=O)(=O)c1ccccc1,-25,8,-2,0,-14,41*,36*,-3,
COCCCn1cnc2c(c1=O)c1nc3ccccc3nc1n2CCc1ccccc1,16,-2,54*,9,4,11,/,/,Neddyl inh conf=i
COc1ccc(/C=C2\CN(Cc3ccccc3)C/C(=C\c3ccc(OC)c(O)c3)C2=O)cc1O,10,10,3,/,2,26*,27*,5,
C=CCn1c(N)c(C(=O)NCCC2=CCCCC2)sc1=S,31,9,-16,-6,38*,-7,/,/,
O=C(NCc1cccnc1)/C(=C\c1ccc(-c2ccc(Br)cc2)o1)S(=O)(=O)c1ccccc1,-39,-6,-13,9,-17,33*,30*,-1,
O=[N+]([O-])c1ccc(NN=Cc2ccccc2O)nc1,0,15,-21,/,-5,19,/,/,
CCOC(=O)N1C(=O)C[C@](Sc2ccc(OC)cc2)(C(=O)N2CCN(C(C)=O)CC2)[C@H]1c1ccc(OC)cc1,-3,/,/,/,1,/,/,/,
O=[N+]([O-])c1ccc(N/N=C/c2ccccc2O)cc1,2,8,-14,/,-5,27*,38*,35*,
CCc1cc(SC#N)cc(C)c1NC(=O)CCl,8,7,4,-12,6,24*,25*,-5,
O=C1C(=C(c2ccccc2)N2CCOCC2)Cc2ccccc21,-8,15,7,/,-1,84*,85*,6,
OC[C@@H]1[C@@H](c2ccc(Cl)cc2)C(c2cccc(Cl)c2)=NN1c1ccccc1,0,2,/,/,-6,34*,30*,59*,
O=C(N[C@H]1C[C@@H]2O[C@H](CO)CC[C@@H]2O[C@@H]1CCc1ccc(-c2cccnc2)cc1)c1cccc(F)c1,-2,/,/,/,-1,/,/,/,
CC(C)Oc1ccc(CNC(=O)Cn2ccc3cc(S(=O)(=O)N4CCCC4)ccc32)cc1,-3,3,-118,/,-1,27*,-4,-1,
COc1ccc(C(=O)C(CN2CCOCC2)c2ccccc2)cc1F (configuration not stated),-13,4,-4,-3,-30,58*,-4,-5,
CC(=O)c1ccc(-c2ccc(C(=O)NCC(c3ccc(F)cc3)N3CCOCC3)o2)cc1 (configuration not stated),-3,7,57*,/,0,-3,/,/,Neddyl inh conf=+
COc1ccccc1N1CCN(N=Cc2ccccc2Br)CC1,-1,/,/,/,-3,/,/,/,
COC(=O)c1ccc(-c2ccc(/C=N/NC(=O)CC3(C)OCCCO3)o2)cc1,-3,10,41*,7,0,-1,/,/,Neddyl inh conf=i
Nc1ccc2cc3[nH]c4cc(N)ccc4c3nc2c1,0,11,-455,/,-4,39*,73*,66*,

# Screening results: PubChem BioAssay, several laboratories
